Measurements published in PubChem BioAssay (NCATS).
“And” between values parts separate entries of the source, which are not always exact repeats. Equal entries are not always repeated. Values without a mark were called inactive. Inconclusive results are not listed. The source made the active and inactive calls. Unless noted, the call rests on the fitted dose curve; in most records, active means well fitted curve in the direction sought with a large enough effect; inconclusive means small, poorly fitted or top-dose-only effect, or another doubt; inactive means no such curve, though single readings can be large; an effect the other way counts as inactive or inconclusive.

Experiments:
[1] = Cell Viability - BJ (AID 421; calls by dose curve;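 further: potency means the concentration at half of the fitted maximal effect; cells exposed to compound for 40 hours at 37 °C before readout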); conditions: BJ fibroblast viability, qHTS
Outline: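 Normal human BJ foreskin fibroblasts, 1500/well in complete medium, treated 40 hr at 37 °C. Cellular ATP by CellTiter-Glo luminescence; normalized to DMSO and 100 uM tamoxifen, AC50 from Hill fit.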

[2] = Cell Viability - Hek293 (AID 427;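 active means compounds whose dose-response curve shows a full or clear partial loss of cell viability, called from curve shape rather than a numeric limit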;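 further: potency means the concentration at half of the fitted maximal effect; cells exposed to compound for 40 hours at 37 °C before reading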); conditions: qHTS
Outline: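 HEK293 cells in complete medium were exposed to compound for 40 hr at 37 °C, then cellular ATP was read by CellTiter-Glo luminescence. Data were normalized to DMSO (basal) and 100 uM tamoxifen (100% inhibition), and AC50 came from Hill fits.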

[3] = Cell Viability - HepG2 (AID 433; calls by dose curve;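 further: potency means the concentration at half of the fitted maximal effect; potency for ATP loss meaning cytotoxicity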); conditions: qHTS
Outline: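 HepG2 cells, 1500 per well, treated 40 hr at 37 °C in complete medium; viability from intracellular ATP by CellTiter-Glo luminescence. Normalized to DMSO and 100 uM tamoxifen; AC50 from Hill fit of qHTS concentration-response.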

[4] = Cell Viability - MRC5 (AID 434; calls by dose curve;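 further: potency means the concentration at half of the fitted maximal effect; potency reflects cytotoxicity seen as loss of intracellular ATP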); conditions: MRC5 lung fibroblast viability, qHTS
Outline: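 ATP luminescence read-out (CellTiter-Glo, 20 min RT) after 40 hr, 37 °C compound exposure of 1500 MRC5 cells/well. Data normalized to DMSO (basal) and 100 uM tamoxifen (100% inhibition); AC50 from standard Hill equation.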

[5] = Cell Viability - SK-N-SH (AID 435; calls by dose curve;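 further: potency means the concentration at half of the fitted maximal effect; compound exposure lasted 40 h at 37 °C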); conditions: SK-N-SH neuroblastoma cell viability qHTS
Outline: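 SK-N-SH neuroblastoma cells (1500/well) treated 40 h at 37 °C in complete medium; viability read as cellular ATP by CellTiter-Glo luminescence. Normalized to DMSO and 100 uM tamoxifen; AC50 from Hill fits of qHTS concentration-response.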

[6] = target: Mitogen-activated protein kinase 10 (Mus musculus) (UniProt Q61831); assay: JNK3 AlphaScreen Assay (AID 530; active means well fitted curve in either direction with a large enough effect, not every such curve was filed as active;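 further: kinase came from lysate of stimulated human HepG2 cells; signal reports phosphorylation of biotinylated GST-cJun 1-79 at Ser73 with 10 µM ATP; on the % scale 0 is the no-effect control and ±100 the full control effect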); conditions: JNK3 lysate, c-Jun phosphorylation; series mostly up to 25.6 µM
Outline: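 HepG2 lysate (IL-1b/TNFa pre-activated) + biotin-GST-cJun 1-79 + anti-pSer73 cJun; cpd titration, 15 min RT; ATP 10 uM start; Tris pH 7.6, MgCl2, DTT, vanadate; beads in EDTA buffer; AlphaScreen.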

[7] = Cell Viability - N2a (AID 540); conditions: N2a mouse neuroblastoma cell viability; activity change, negative = cytotoxicity: at 92.2 µM (top of the series); further: nearly all actives have a fitted effect of over 45% in size; further: potency means the concentration at half of the fitted maximal effect;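 on activity change, negative = cytotoxicity: plate controls were DMSO alone for no effect and tamoxifen control for full effect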
Outline: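 In this qHTS cytotoxicity screen, ATP-dependent luciferase luminescence reports viable N2a cells after a 40 hr compound exposure in complete culture medium. Potencies are AC50 values from standard Hill equation fits.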

[8] = Cell Viability - HUV-EC-C (AID 542); conditions: HUV-EC-C endothelial cell viability, qHTS; series mostly up to 92.2 µM; further: nearly all actives have a fitted effect of over 35% in size; further: potency means the concentration at half of the fitted maximal effect
Outline: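 Concentration-dependent ATP loss in HUV-EC-C cells is the measure. Exposure lasts 40 hr at 37 °C; luminescence follows CellTiter-Glo addition, and Hill fits give AC50.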

[9] = Cell Viability - H-4-II-E (AID 543); conditions: H-4-II-E rat hepatoma viability; series mostly up to 92.2 µM; further: nearly all actives have a fitted effect of over 35% in size; further: potency means the concentration at half of the fitted maximal effect
Outline: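 AC50 from Hill-modelled qHTS concentration-response curves. H-4-II-E rat hepatoma cells in complete medium, 40 hr exposure at 37 °C, viability by CellTiter-Glo ATP luminescence.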

[10] = Cell Viability - Renal Proximal Tubule (AID 545); conditions: renal proximal tubule cells viability, primary cells of rat origin; activity change, negative = cytotoxicity: at 91.7 µM (top of the series); further: nearly all actives have a fitted effect of over 40% in size; further: potency means the concentration at half of the fitted maximal effect;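 on activity change, negative = cytotoxicity: 0% = DMSO only and -100% = 100 µM tamoxifen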
Outline: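 Rat renal proximal tubule primary cells, 1000/well, exposed to compounds for 40 hr at 37 °C in complete medium; cellular ATP read by CellTiter-Glo luminescence. AC50 from concentration-response fitted with standard Hill equation.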

[11] = Cell Viability - Jurkat (AID 426;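 active means dose-dependent loss of cell ATP signal giving a full or clear fitted curve, ranked by lower potency value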; further: potency means the concentration at half of the fitted maximal effect); conditions: qHTS
Outline: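 Cytotoxicity was scored as loss of cellular ATP, measured by luciferase-based luminescence, in Jurkat clone E6-1 cells after 40 h compound treatment; tamoxifen and doxorubicin served as positive controls.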

[12] = Cell Viability - NIH 3T3 (AID 541); conditions: NIH 3T3 cell viability, qHTS; activity change, negative = cytotoxicity: at 92.2 µM (top of the series); further: nearly all actives have a fitted effect of over 25% in size; further: potency means the concentration at half of the fitted maximal effect;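 on activity change, negative = cytotoxicity: plate controls were DMSO alone for no effect and tamoxifen positive control for full effect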
Outline: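 In this cytotoxicity screen, acute toxicity is scored as an ATP drop measured by CellTiter-Glo in NIH 3T3 fibroblasts following a 40 hr, 37 °C incubation with compound.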

[13] = Cell Viability - SH-SY5Y (AID 544); conditions: SH-SY5Y neuroblastoma cell viability; viability change, negative = cytotoxic: at 92.2 µM (top of the series); further: nearly all actives have a fitted effect of over 55% in size; further: potency means the concentration at half of the fitted maximal effect;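 on viability change, negative = cytotoxic: 0% = DMSO alone and -100% = 100 µM tamoxifen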
Outline: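 Quantitative HTS in SH-SY5Y neuroblastoma cells, 40 hr treatment at 37 °C, ATP content by luciferase luminescence; AC50 from Hill fits.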

[14] = target: Cytochrome P450 1A2 (Homo sapiens) (UniProt P05177); assay: p450-cyp1a2 (AID 410; calls by dose curve; further: potency means the concentration at half of the fitted maximal effect;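 on activity change, negative = inhibition: -100% = full effect of reference inhibitor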); conditions: recombinant CYP1A2, luciferin-ME demethylation, luminescence; series mostly up to 25.6 µM
Cytochrome P450 1A2 (Homo sapiens), sequence (P05177 whole entry, looked up): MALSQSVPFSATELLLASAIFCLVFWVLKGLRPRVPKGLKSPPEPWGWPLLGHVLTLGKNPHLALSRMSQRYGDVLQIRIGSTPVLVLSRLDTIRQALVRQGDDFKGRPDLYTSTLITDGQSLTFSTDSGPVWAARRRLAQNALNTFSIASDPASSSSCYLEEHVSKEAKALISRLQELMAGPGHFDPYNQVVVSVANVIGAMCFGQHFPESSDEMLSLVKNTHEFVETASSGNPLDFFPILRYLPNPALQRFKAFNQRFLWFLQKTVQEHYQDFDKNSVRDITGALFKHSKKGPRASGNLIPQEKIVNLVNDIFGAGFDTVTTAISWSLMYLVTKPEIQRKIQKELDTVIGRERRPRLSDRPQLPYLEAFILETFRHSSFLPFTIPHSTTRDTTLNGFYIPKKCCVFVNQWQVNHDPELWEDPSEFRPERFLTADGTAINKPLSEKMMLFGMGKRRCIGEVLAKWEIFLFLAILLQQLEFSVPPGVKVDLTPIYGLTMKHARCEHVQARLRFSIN
Outline: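 Read-out is luminescence from luciferin produced by CYP1A2 demethylation of Luciferin-ME (100uM, at Km). Detection reagent stopped the 60 min NADPH-dependent reaction; signals were normalized to 57 uM furafylline.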

[15] = NFAT Signaling Pathway (AID 444; active means well fitted curve in either direction with a large enough effect, not every such curve was filed as active;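 further: carbachol stimulus at about its EC50 of 1 µM final; on the % scale 0 is the no-effect control and ±100 the full control effect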); conditions: Jurkat NFAT-bla M1, carbachol, beta-lactamase ratio, 5 h; at 17.2 µM (top of the series)
Outline: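 Jurkat cells with NFAT-driven β-lactamase reporter and co-expressed M1 receptor, stimulated with carbachol (final 1 uM, ~EC50), compound titration, 5 h at 37 °C. CCF4 loaded 1 h at RT; 460/530 nm ratio gave %activity and AC50.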

[16] = Stat Signaling Pathway (AID 446; active means well fitted curve in either direction with a large enough effect, not every such curve was filed as active;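 further: ME-180 cervical cancer cells given 40 pM IL-6 alongside compound; SIE-controlled beta-lactamase reporter measured as 460/530 nm FRET emission ratio; on the % scale 0 is the no-effect control and ±100 the full control effect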); conditions: ME-180 SIE beta-lactamase reporter, IL-6 stimulated, 5 h; at 17.2 µM (top of the series)
Outline: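 Normalization used AC90 stimulation (300 pM IL-6) and AC90 inhibition (125 nM pan-JAK inhibitor at 40 pM IL-6). The underlying signal is SIE-driven beta-lactamase in ME-180 cells after 5 h IL-6 exposure with compound.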

[17] = target: Glucocorticoid receptor (Homo sapiens) (UniProt P04150); assay: GR-GFP Redistribution (AID 450;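 active means compounds whose dose series gives a full or clear partial fitted curve of increased nuclear translocation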; further: potency means the concentration at half of the fitted maximal effect); conditions: U2OS GR-GFP nuclear translocation, laser cytometry, 2 h
Glucocorticoid receptor (Homo sapiens), sequence (P04150 whole entry, looked up, the tested form may be a part): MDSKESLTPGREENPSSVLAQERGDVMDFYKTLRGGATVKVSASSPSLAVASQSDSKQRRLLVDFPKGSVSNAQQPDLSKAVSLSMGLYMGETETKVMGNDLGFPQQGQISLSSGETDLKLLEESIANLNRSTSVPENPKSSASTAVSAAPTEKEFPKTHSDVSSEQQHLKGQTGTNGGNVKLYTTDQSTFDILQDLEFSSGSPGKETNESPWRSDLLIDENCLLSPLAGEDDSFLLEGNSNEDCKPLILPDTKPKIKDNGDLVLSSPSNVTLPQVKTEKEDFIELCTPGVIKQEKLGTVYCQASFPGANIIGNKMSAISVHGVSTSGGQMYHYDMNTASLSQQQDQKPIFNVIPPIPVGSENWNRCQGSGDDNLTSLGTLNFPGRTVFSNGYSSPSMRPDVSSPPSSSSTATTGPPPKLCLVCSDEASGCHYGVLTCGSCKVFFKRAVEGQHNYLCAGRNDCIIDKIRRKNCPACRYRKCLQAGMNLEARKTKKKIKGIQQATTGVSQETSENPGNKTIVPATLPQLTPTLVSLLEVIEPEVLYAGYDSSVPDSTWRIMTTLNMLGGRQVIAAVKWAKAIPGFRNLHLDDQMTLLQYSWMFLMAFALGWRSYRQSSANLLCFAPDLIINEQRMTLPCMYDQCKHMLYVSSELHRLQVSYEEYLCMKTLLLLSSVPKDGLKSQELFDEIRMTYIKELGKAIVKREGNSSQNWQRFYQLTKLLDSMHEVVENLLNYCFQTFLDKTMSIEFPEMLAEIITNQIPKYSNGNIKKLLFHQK

[18] = target: Glucocorticoid receptor (Homo sapiens) (UniProt P04150); assay: GR-EFC Redistribution (AID 451; calls by dose curve; further: potency means the concentration at half of the fitted maximal effect); conditions: CHO-K1 GR-EFC translocation, beta-gal luminescence, 2 h
Outline: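 CHO-K1 cells expressing nuclear EA and GR-ED fragments of b-gal; compounds titrated up to 46 uM final, 2 h at 37 C. GR nuclear translocation read as complemented b-gal luminescence after 1 h RT detection.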

[19] = AP1 Signaling Pathway (AID 357; active means well fitted curve in either direction with a large enough effect, not every such curve was filed as active; further: on the % scale 0 is the no-effect control and ±100 the full control effect); conditions: ME-180 AP-1-bla reporter, EGF-induced, beta-lactamase ratio, 5 h; at 17.2 µM (top of the series)
Outline: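 ME-180 cells with beta-lactamase reporter under AP-1 response element, stimulated with EC50 EGF; compounds tested in titration series, 5 h at 37 °C. CCF4 substrate added 2.5 h at room temperature; 460/530 nm emission ratio gave %activity and AC50.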

CN(C)/N=N/c1nc[nH]c1C(N)=O
Potency [1]: > 92 µM
Potency [2]: > 92 µM
Potency [3]: > 92 µM
Potency [4]: > 92 µM
Potency [5]: > 92 µM
outcome [6]: inactive
Potency [7]: inactive
Potency [8]: inactive
Potency [9]: 25.1 µM (active)
activity change, negative = cytotoxicity [10]: -19.1%

O=C(O)CCCCC(=O)O
Potency [1]: > 92 µM
Potency [11]: > 92 µM
Potency [2]: > 92 µM
Potency [3]: > 92 µM
Potency [4]: > 92 µM
Potency [5]: > 92 µM
outcome [6]: inactive
Potency [7]: inactive
Potency [12]: inactive
Potency [8]: inactive
Potency [9]: inactive
Potency [13]: inactive
activity change, negative = cytotoxicity [10]: 1.76%

CN1CCC(=C2c3ccccc3Sc3ccccc32)CC1
Potency [14]: inactive
activity change, negative = inhibition [15]: -31.6% (active)
activity, negative = inhibition [16]: -4.56%
Potency [17]: > 20.6 µM
Potency [18]: > 20.6 µM
outcome [6]: inactive

COc1cccc2c1C(=O)c1c(O)c3c(c(O)c1C2=O)C[C@@](O)(C(=O)CO)C[C@@H]3O[C@H]1C[C@H](N)[C@H](O)[C@H](C)O1
Potency [1]: 0.177 µM (active)
Potency [11]: 0.0218 µM (active)
Potency [2]: 0.0255 µM (active)
Potency [3]: > 92 µM
Potency [5]: 0.0168 µM (active)
Potency [17]: > 20.6 µM
outcome [6]: inactive
Potency [7]: 0.398 µM (active)
Potency [12]: 0.0794 µM (active)
Potency [9]: 25.1 µM (active)
Potency [13]: 0.0126 µM (active)
Potency [10]: 15.8 µM (active)

CN=C(NC#N)NCCSCc1csc(N=C(N)N)n1
Potency [17]: > 46 µM
Potency [18]: > 46 µM

CCCCOc1ccc(OCCCN2CCOCC2)cc1
activity change, negative = inhibition [19]: 5.36% and -1.05%
outcome [6]: inactive

CC/C(=C(/CC)c1ccc(O)cc1)c1ccc(O)cc1
Potency [1]: > 92 µM
Potency [11]: 21.5 µM (active)
Potency [3]: > 92 µM
Potency [4]: > 92 µM
outcome [6]: inactive
activity change, negative = cytotoxicity [7]: -83.5% (active)
Potency [13]: 31.6 µM (active)

CC(O)C(=O)O (configuration not stated)
Potency [1]: > 92 µM
Potency [11]: > 92 µM
Potency [2]: > 92 µM
Potency [3]: > 92 µM
Potency [4]: > 92 µM
Potency [5]: > 92 µM
outcome [6]: inactive
Potency [7]: inactive
Potency [12]: inactive
Potency [8]: inactive
Potency [9]: inactive
Potency [13]: inactive
activity change, negative = cytotoxicity [10]: -2.48%

CN(C)CCCOc1nn(Cc2ccccc2)c2ccccc12
activity change, negative = inhibition [19]: 10.8%
Potency [17]: > 20.6 µM
Potency [18]: > 20.6 µM
outcome [6]: inactive

C[C@@H](CN(C)C)CN1c2ccccc2Sc2ccccc21
activity change, negative = inhibition [19]: 82.2% [activator] (active)
activity, negative = inhibition [16]: -7.27%
Potency [17]: > 20.6 µM
Potency [18]: > 20.6 µM
outcome [6]: inactive

COc1ccc(CCN2CCC(Nc3nc4ccccc4n3Cc3ccc(F)cc3)CC2)cc1
activity change, negative = inhibition [19]: -6.26% and 6.64%
activity, negative = inhibition [16]: -11% and -15.4%
Potency [17]: > 20.6 µM
Potency [18]: > 20.6 µM
outcome [6]: inactive

C=CCc1ccc(O)c(OC)c1
Potency [1]: > 92 µM
Potency [11]: > 92 µM
Potency [2]: > 92 µM
Potency [3]: > 92 µM
Potency [4]: > 92 µM
Potency [5]: > 92 µM
outcome [6]: inactive
Potency [7]: inactive
Potency [12]: inactive
Potency [8]: inactive
Potency [9]: inactive
Potency [13]: inactive
activity change, negative = cytotoxicity [10]: 5.39%

NC(=NCCCCCCN=C(N)/N=C(\N)Nc1ccc(Cl)cc1)/N=C(\N)Nc1ccc(Cl)cc1
Potency [14]: 15.8 µM (active)
Potency [11]: 42.1 µM (active)
Potency [2]: 45.6 µM (active)
Potency [3]: 39.6 µM (active)
Potency [4]: 50 µM (active)
Potency [5]: 46.5 µM (active)
activity, negative = inhibition [16]: -5.46%
Potency [17]: > 20.6 µM
Potency [18]: > 20.6 µM
outcome [6]: inactive
Potency [7]: 31.6 µM (active)
Potency [12]: 31.6 µM (active)
Potency [8]: 39.8 µM (active)
Potency [9]: 31.6 µM (active)
activity change, negative = cytotoxicity [10]: -102% (active)

O=C1c2ccccc2C(=O)C1c1ccccc1
activity change, negative = inhibition [19]: -0.252%
activity change, negative = inhibition [15]: -11.7%
Potency [17]: > 20.6 µM
Potency [18]: > 20.6 µM
outcome [6]: inactive
